Test results reported in PubChem BioAssay (EPA / NIEHS).
Calls of active or inactive are those of the source. Rule for the calls: active = hit-call score of the fitted dose curve at least 0.9, where 1 is the maximum; inactive = score below 0.9.

Assays:
[1] = read-out: Macrophage colony-stimulating factor (MCSF), CSF1 (gene 1435); test: BSK_hDFCGF_MCSF: BioMAP Diversity Plus: hDFCGF Assay for Macrophage colony-stimulating factor (MCSF) Biomarker Activity (AID 2283060); conditions: primary human foreskin fibroblasts; actives raise or lower the signal
Procedure, shortened: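 M-CSF levels read by ELISA at 24 h post-dosing in human skin fibroblasts. Parallel cultures stained with SRB assessed cytotoxicity at the same time point; response fitted in both directions against the DMSO baseline.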

[2] = BSK_hDFCGF_SRB: Viability Assessment in the BioMAP Diversity Plus: hDFCGF Assay (AID 2283061); conditions: primary human foreskin fibroblasts;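 note: cells exposed to compound for 24 h before the read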
Procedure, shortened: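 Viability was read as total protein: after 10% TCA fixation, wells were stained with 0.1% sulforhodamine B and read at 560 nm. Primary human foreskin fibroblasts were dosed for 24 h, with bidirectional fitting versus DMSO.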

[3] = read-out: TIMP metallopeptidase inhibitor 1 (TIMP1), TIMP1 (gene 7076); test: BSK_hDFCGF_TIMP1: BioMAP Diversity Plus: hDFCGF Assay for TIMP metallopeptidase inhibitor 1 (TIMP1) Biomarker Activity (AID 2283062); conditions: primary human foreskin fibroblasts; actives raise or lower the signal
Procedure, shortened: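 TIMP-1 measured by ELISA 24 h after chemical dosing of primary human skin fibroblasts, with gain or loss fitted relative to DMSO. Parallel SRB staining (560 nm) monitored overt cytotoxicity.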

[4] = read-out: Monokine induced gamma interferon (MIG), CXCL9 (gene 4283); test: BSK_hDFCGF_MIG: BioMAP Diversity Plus: hDFCGF Assay for Monokine induced gamma interferon (MIG) Biomarker Activity (AID 2283063); conditions: primary human foreskin fibroblasts; actives raise or lower the signal
Procedure, shortened: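 Human primary foreskin fibroblasts in the hDFCGF system, exposed to test chemical for 24 h; MIG measured by ELISA. Bidirectional curve fitting against DMSO negative control as activity baseline.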

[5] = read-out: Matrix Metallopeptidase 1 (MMP1), MMP1 (gene 4312); test: BSK_hDFCGF_MMP1: BioMAP Diversity Plus: hDFCGF Assay for Matrix Metallopeptidase 1 (MMP1) Biomarker Activity (AID 2283064); conditions: primary human foreskin fibroblasts; actives raise or lower the signal
Procedure, shortened: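 Primary human foreskin fibroblasts exposed to chemicals for 24 h; MMP1 measured by ELISA. Cytotoxicity tracked by SRB staining in parallel cultures; bidirectional fit relative to DMSO.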

[6] = read-out: Vascular cell adhesion molecule 1 (VCAM1), VCAM1 (gene 7412); test: BSK_hDFCGF_VCAM1: BioMAP Diversity Plus: hDFCGF Assay for Vascular cell adhesion molecule 1 (VCAM1) Biomarker Activity (AID 2283065); conditions: primary human foreskin fibroblasts; actives raise or lower the signal;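 for AC50: VCAM-1 protein level quantified by ELISA after 24 h chemical exposure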
Procedure, shortened: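 ELISA readout of VCAM-1 on human dermal fibroblast primary cultures, 24 h after chemical exposure. Gain or loss of signal fitted in both directions against DMSO baseline.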

[7] = read-out: Plasminogen activator inhibitor-1 (PAI1), SERPINE1 (gene 5054); test: BSK_hDFCGF_PAI1: BioMAP Diversity Plus: hDFCGF Assay for Plasminogen activator inhibitor-1 (PAI1) Biomarker Activity (AID 2283066); conditions: primary human foreskin fibroblasts; actives raise or lower the signal
Procedure, shortened: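 Human foreskin fibroblasts in the hDFCGF system were dosed with compound for 24 h; PAI-1 was quantified by ELISA. Bidirectional curve fitting used DMSO as negative control and baseline.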

[8] = read-out: Intercellular Adhesion Molecule 1 (ICAM1), ICAM1 (gene 3383); test: BSK_KF3CT_ICAM1: BioMAP Diversity Plus: KF3CT Assay for Intercellular Adhesion Molecule 1 (ICAM1) Biomarker Activity (AID 2283067); conditions: primary human keratinocytes with fibroblasts; actives raise or lower the signal
Procedure, shortened: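 Cell-surface ICAM-1 was measured by ELISA 24 h after dosing primary human skin keratinocytes co-cultured with fibroblasts. Parallel SRB staining tracked overt cytotoxicity. Gain or loss of signal was fitted relative to DMSO.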

[9] = BSK_KF3CT_SRB: Viability Assessment in the BioMAP Diversity Plus: KF3CT Assay (AID 2283069); conditions: primary human keratinocytes with fibroblasts;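 note: total protein by sulforhodamine B staining as a cytotoxicity measure; read 24 h after compound addition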
Procedure, shortened: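 Human keratinocyte and foreskin fibroblast co-culture exposed to chemical for 24 h. Total protein measured in parallel cultures by 0.1% sulforhodamine B staining after 10% TCA fixation, read at 560 nm; bidirectional fit relative to DMSO.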

[10] = read-out: Interleukin-1 alpha (IL1a), IL1A (gene 3552); test: BSK_KF3CT_IL1a: BioMAP Diversity Plus: KF3CT Assay for Interleukin-1 alpha (IL1a) Biomarker Activity (AID 2283070); conditions: primary human keratinocytes with fibroblasts; actives raise or lower the signal
Procedure, shortened: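 Primary human keratinocyte plus foreskin fibroblast co-culture, dosed and measured at 24 h in 96-well plates. IL-1a level quantified by ELISA; bidirectional fit relative to DMSO.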

[11] = read-out: TIMP metallopeptidase inhibitor 2 (TIMP2), TIMP2 (gene 7077); test: BSK_KF3CT_TIMP2: BioMAP Diversity Plus: KF3CT Assay for TIMP metallopeptidase inhibitor 2 (TIMP2) Biomarker Activity (AID 2283071); conditions: primary human keratinocytes with fibroblasts; actives raise or lower the signal
Procedure, shortened: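 Human primary keratinocyte/foreskin fibroblast co-culture dosed with chemical and sampled at 24 h. TIMP-2 levels quantified by ELISA; bidirectional fitting against DMSO negative control as baseline.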

[12] = read-out: Transforming growth factor beta 1 (TGFb1), TGFB1 (gene 7040); test: BSK_KF3CT_TGFb1: BioMAP Diversity Plus: KF3CT Assay for Transforming growth factor beta 1 (TGFb1) Biomarker Activity (AID 2283072); conditions: primary human keratinocytes with fibroblasts; actives raise or lower the signal
Procedure, shortened: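 Human keratinocyte plus foreskin fibroblast primary co-culture, dosed with chemical for 24 h. TGF-b1 quantified by ELISA. Activity fitted bidirectionally against DMSO negative control as baseline.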

[13] = read-out: C-C motif chemokine 2 (Homo sapiens) (UniProt P13500); test: BSK_KF3CT_MCP1: BioMAP Diversity Plus: KF3CT Assay for Monocyte Chemoattractant Protein 1 (MCP1/CCL2) Biomarker Activity (AID 2283073); conditions: primary human keratinocytes with fibroblasts; actives raise or lower the signal
Procedure, shortened: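 ELISA read-out of MCP-1, 24 h post-dose, in primary human skin keratinocytes co-cultured with fibroblasts. Parallel SRB staining monitors cytotoxicity; changes fitted both directions relative to DMSO.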

[14] = read-out: Matrix Metallopeptidase 9 (MMP9), MMP9 (gene 4318); test: BSK_KF3CT_MMP9: BioMAP Diversity Plus: KF3CT Assay for Matrix Metallopeptidase 9 (MMP9) Biomarker Activity (AID 2283074); conditions: primary human keratinocytes with fibroblasts; actives raise or lower the signal;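 for AC50: MMP9 protein level quantified by ELISA in the co-culture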
Procedure, shortened: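 Human keratinocyte and foreskin fibroblast co-culture exposed to chemicals for 24 h; MMP9 biomarker measured by ELISA, bidirectional fitting relative to DMSO; cytotoxicity tracked by SRB total protein staining in parallel cultures.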

[15] = read-out: urokinase plasminogen activator (uPA), PLAU (gene 5328); test: BSK_KF3CT_uPA: BioMAP Diversity Plus: KF3CT Assay for urokinase plasminogen activator (uPA) Biomarker Activity (AID 2283075); conditions: primary human keratinocytes with fibroblasts; actives raise or lower the signal
Procedure, shortened: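 Primary human keratinocyte/foreskin fibroblast co-culture exposed to chemical; uPA measured by ELISA at 24 h. Bidirectional fit versus DMSO, with parallel SRB total-protein staining for cytotoxicity.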

[16] = read-out: CD40, CD40 (gene 958); test: BSK_LPS_CD40: BioMAP Diversity Plus: LPS Assay for CD40 Biomarker Activity (AID 2283076); conditions: primary human HUVEC with PBMC; actives raise or lower the signal
Procedure, shortened: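 In the LPS system of human endothelial cells with peripheral blood mononuclear cells, CD40 levels were read by ELISA 24 h post-treatment. Signal changes in either direction were fitted against the DMSO baseline, with parallel SRB protein staining.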

[17] = read-out: E-selectin (Homo sapiens) (UniProt P16581); test: BSK_LPS_Eselectin: BioMAP Diversity Plus: LPS Assay for Eselectin Biomarker Activity (AID 2283077); conditions: primary human HUVEC with PBMC; actives raise or lower the signal
Procedure, shortened: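 E-selectin ELISA on LPS-stimulated endothelial cell/PBMC co-cultures, read 24 h post-treatment; gains and losses fitted against DMSO. Parallel SRB staining (0.1% SRB after 10% TCA fixation, 560 nm) flags overt cytotoxicity.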

[18] = read-out: Interleukin-8 (IL8), CXCL8 (gene 3576); test: BSK_LPS_IL8: BioMAP Diversity Plus: LPS Assay for Interleukin-8 (IL8) Biomarker Activity (AID 2283078); conditions: primary human HUVEC with PBMC; actives raise or lower the signal
Procedure, shortened: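 ELISA read-out of IL-8 after 24 h chemical treatment of LPS-activated endothelial/PBMC human primary co-cultures. Changes either up or down relative to DMSO; overt cytotoxicity checked by sulforhodamine B staining in parallel wells.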

[19] = BSK_LPS_SRB: Viability Assessment in the BioMAP Diversity Plus: LPS Assay (AID 2283079); conditions: primary human HUVEC with PBMC;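 note: total protein by sulforhodamine B absorbance as a cytotoxicity measure; measured one day after compound addition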
Procedure, shortened: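 SRB viability endpoint: cells fixed with 10% TCA, stained with 0.1% SRB, read at 560 nm, 24 h post-dose. HUVEC/PBMC co-culture; signal change in either direction scored relative to DMSO.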

[20] = read-out: Interferon-gamma inducible Protein 10 (IP10), CXCL10 (gene 3627); test: BSK_KF3CT_IP10: BioMAP Diversity Plus: KF3CT Assay for Interferon-gamma inducible Protein 10 (IP10) Biomarker Activity (AID 2283068); conditions: primary human keratinocytes with fibroblasts; actives raise or lower the signal
Procedure, shortened: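 In a primary skin co-culture of keratinocytes and fibroblasts, IP-10 is quantified by ELISA at 24 h after dosing. SRB staining of parallel wells monitors overt toxicity. Curves are fitted both directions against DMSO.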

Measured: AC50

Sequence of E-selectin (Homo sapiens) (P16581 whole entry, looked up): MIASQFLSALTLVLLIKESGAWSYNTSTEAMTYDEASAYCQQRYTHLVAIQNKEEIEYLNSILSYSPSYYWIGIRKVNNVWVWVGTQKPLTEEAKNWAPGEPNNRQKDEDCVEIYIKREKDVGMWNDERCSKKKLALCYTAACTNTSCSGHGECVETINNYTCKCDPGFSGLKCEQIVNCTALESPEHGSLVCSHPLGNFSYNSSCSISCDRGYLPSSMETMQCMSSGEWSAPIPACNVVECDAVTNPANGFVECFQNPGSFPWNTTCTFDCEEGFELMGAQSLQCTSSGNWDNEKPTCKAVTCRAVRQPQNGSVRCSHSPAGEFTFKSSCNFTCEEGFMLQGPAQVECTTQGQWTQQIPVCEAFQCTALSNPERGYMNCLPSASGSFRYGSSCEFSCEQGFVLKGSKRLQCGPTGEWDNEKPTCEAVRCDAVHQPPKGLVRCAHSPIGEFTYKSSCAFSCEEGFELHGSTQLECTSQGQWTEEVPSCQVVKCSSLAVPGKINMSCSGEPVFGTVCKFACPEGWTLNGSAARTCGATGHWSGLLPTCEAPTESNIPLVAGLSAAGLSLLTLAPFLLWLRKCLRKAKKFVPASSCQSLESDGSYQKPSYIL

CCCOc1nn(C(=O)NS(=O)(=O)c2ccccc2C(=O)OC)c(=O)n1C
active: [14] 0.103 µM | [18] 0.907 µM
not listed: [20]
inactive: all other assays above

CCCCOC(=O)c1ccccc1C(=O)O
inactive: all assays above

CCC(CC)Nc1c([N+](=O)[O-])cc(C)c(C)c1[N+](=O)[O-]
active: [1] 13.5 µM | [4] 11.8 µM | [5] 6.93 µM | [6] 11.9 µM | [20] 13.8 µM | [14] 8.34 µM | [16] 20 µM | [17] 16.8 µM | [18] 18 µM | [19] 20 µM
inactive: [2] | [3] | [7] | [8] | [9] | [10] | [11] | [12] | [13] | [15]

CN(C)NC(=O)CCC(=O)O
inactive: all assays above

CC1(C(=O)Nc2ccc(O)c(Cl)c2Cl)CCCCC1
active: [17] 16.4 µM
inactive: all other assays above
